PubChem BioAssay (Tox21)
Results filed as inconclusive are left out. Where a call stands in place of a potency, no number is given. Activity calls are given as the source filed them. Calls come from the whole dose curve; as a rule, active = well fitted activation curve with a large enough effect; inconclusive = small, poorly fitted or top-dose-only effect; inactive = flat fitted curve, though single readings scatter. Positions of bridges follow the written chain, without caps; N, C: chain ends. Non-standard residues stand in square brackets, D forms with d. Residues, ends and D or L forms follow the SMILES beside them. *: point of attachment. Dab(CH2SO3H) = N[C@@H](CCNCS(=O)(=O)O)C(=O)O; X3 = CC[C@@H](C)CCCCC(=O)*; Dab = NCC[C@H](N)C(=O)O

Assay: qHTS assay to identify small molecule phospholipidosis (PLD) inducers (AID 1259344)
Conditions: HepG2 phospholipidosis, LipidTOX Red imaging, 24 h; series mostly up to 38.3 µM
Outline: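 Phospholipid accumulation was scored by imaging: fixed, Hoechst-counterstained HepG2 cells stained with LipidTOX Red after 24 h compound exposure at 37 C. Read-outs were pit count and pit intensity per well or per cell, with amiodarone and DMSO controls.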
In the case of Cc1cc(=O)c(C(=O)N[C@@H](C(=O)N[C@@H]2C(=O)N3C(C(=O)O)=C(CSc4nnnn4C)CS[C@H]23)c2ccc(O)cc2)c[nH]1, the Potency is reported as “inactive”.
In the case of CC(=O)N[C@@H](C=O)[C@H](O)[C@H](O)[C@@H](O)CO, the Potency is reported as “inactive”.
For CO[C@H]1C[C@@H]2CC[C@@H](C)[C@@](O)(O2)C(=O)C(=O)N2CCCC[C@H]2C(=O)O[C@H]([C@H](C)C[C@@H]2CC[C@@H](O)[C@H](OC)C2)CC(=O)[C@H](C)C=C(C)[C@@H](O)[C@@H](OC)C(=O)[C@H](C)C[C@H](C)/C=C/C=CC=C1C, the Potency was “inactive”.
For FC(F)(F)C(F)(F)C(F)(F)C(F)(F)C(F)(F)F, the Potency was “inactive”.
For COc1cc(NS(C)(=O)=O)ccc1Nc1c2ccccc2nc2ccccc12, the Potency was “inactive”.
For N[C@@H](Cc1cnc[nH]1)C(=O)O, the Potency was “inactive”.
For Cc1cc(C(=O)NCCc2ccc(S(=O)(=O)NC(=O)NN3CCCCCC3)cc2)no1, the Potency was “inactive”.
With CCN(CC)C(=S)S the Potency was “inactive”.
In the case of CC1(C)CCC(NC(=O)[C@@H](N)CCC(=O)O)CC1, the Potency is reported as “inactive”.
For Cc1ncc(C[n+]2csc(CCO)c2C)c(N)n1, the Potency was “inactive”.
With CC(=O)Nc1ccc(OC(C)=O)cc1 the Potency was “inactive”.
With CC(C)C[C@H](NC(=O)[C@@H](COC(C)(C)C)NC(=O)[C@H](Cc1ccc(O)cc1)NC(=O)[C@H](CO)NC(=O)[C@H](Cc1c[nH]c2ccccc12)NC(=O)[C@H](Cc1cnc[nH]1)NC(=O)[C@@H]1CCC(=O)N1)C(=O)N[C@@H](CCCN=C(N)N)C(=O)N1CCC[C@H]1C(=O)NNC(N)=O the Potency was “inactive”.
With C[C@]12O[C@H](C[C@]1(O)CO)n1c3ccccc3c3c4c(c5c6ccccc6n2c5c31)CNC4=O the Potency was “inactive”.
In the case of O=C(O)c1ccccc1O, the Potency is reported as “inactive”.
With CN(Cc1ccccc1)Cc1ccccc1 the Potency was “inactive”.
For CC[C@H](C)C(=O)O[C@H]1CCC=C2C=C[C@H](C)[C@H](CC[C@@H]3C[C@@H](O)CC(=O)O3)[C@H]21, the Potency was “inactive”.
For CON=C1C[C@]2(C[C@@H]3C[C@@H](C/C=C(\C)C[C@@H](C)/C=C/C=C4\CO[C@@H]5[C@H](O)C(C)=C[C@@H](C(=O)O3)[C@]45O)O2)O[C@H](/C(C)=C/C(C)C)[C@H]1C, the Potency was “inactive”.
In the case of CC[C@@H](C)CCCCC(=O)N[C@@H](CCNCS(=O)(=O)O)C(=O)N[C@H](C(=O)N[C@@H](CCNCS(=O)(=O)O)C(=O)N[C@H]1CCNC(=O)[C@H]([C@@H](C)O)NC(=O)[C@H](CCNCS(=O)(=O)O)NC(=O)[C@H](CCNCS(=O)(=O)O)NC(=O)[C@H](CC(C)C)NC(=O)[C@@H](CC(C)C)NC(=O)[C@H](CCNCS(=O)(=O)O)NC1=O)[C@@H](C)O (X3-[Dab(CH2SO3H)]T[Dab(CH2SO3H)][Dab][Dab(CH2SO3H)][dL]L[Dab(CH2SO3H)][Dab(CH2SO3H)]T; lactam 4-C), the Potency is reported as “inactive”.
With CC(=O)NC[C@H]1CN(c2ccc(N3CCOCC3)c(F)c2)C(=O)O1 the Potency was “inactive”.
With CC(C)(O/N=C(\C(=O)N[C@@H]1C(=O)N2C(C(=O)[O-])=C(C[n+]3ccccc3)CS[C@H]12)c1csc(N)n1)C(=O)O the Potency was “inactive”.
With NC(N)=NCC1COC2(CCCCC2)O1 (stereo not given) the Potency was “inactive”.
With CC[C@H]1OC(=O)[C@H](C)C(=O)[C@H](C)[C@@H](O[C@@H]2O[C@H](C)C[C@H](N(C)C)[C@H]2O)[C@](C)(OC)C[C@@H](C)C(=O)[C@H](C)[C@H]2N(CCCCn3cnc(-c4cccnc4)c3)C(=O)O[C@]12C the Potency was “inactive”.
For CCN1\C(=C/C=C/C=C/c2sc3ccccc3[n+]2CC)Sc2ccccc21, the Potency was “inactive”.
For CC/C=C\C/C=C\C/C=C\C/C=C\C/C=C\C/C=C\CCC(=O)O, the Potency was “inactive”.
For CN1C(C(=O)Nc2ccccn2)C(=O)c2sc(Cl)cc2S1(=O)=O (stereo not given), the Potency was “inactive”.
In the case of Nc1nc(/C(=C/CC(=O)O)C(=O)N[C@@H]2C(=O)N3C(C(=O)O)=CCS[C@H]23)cs1, the Potency is reported as “inactive”.
With C=C1[C@@H]2CC[C@@H](C2)C1(C)C the Potency was “inactive”.
With CC(=O)OCC(=O)[C@@]1(O)CC[C@H]2[C@@H]3C[C@H](C)C4=CC(=O)C=C[C@]4(C)[C@H]3[C@@H](O)C[C@@]21C the Potency was “inactive”.
For O=P(O)(O)C(O)(Cn1ccnc1)P(=O)(O)O, the Potency was “inactive”.
In the case of NC(=O)c1cc[n+](CC2=C(C(=O)O)N3C(=O)[C@@H](NC(=O)C(c4ccccc4)S(=O)(=O)[O-])[C@H]3SC2)cc1 (stereo not given in full), the Potency is reported as “inactive”.
In the case of O=S(=O)(O)O, the Potency is reported as “inactive”.
With NC(=O)[C@@H]1CCCN1C(=O)[C@H](Cc1cnc[nH]1)NC(=O)[C@@H]1CCC(=O)N1 the Potency was “inactive”.
For CC[C@@]1([C@@H]2O[C@@H]([C@H]3O[C@@](O)(CO)[C@H](C)C[C@@H]3C)C[C@@H]2C)CC[C@H]([C@]2(C)CC[C@]3(C[C@H](O)[C@@H](C)[C@@H]([C@@H](C)[C@@H](OC)[C@H](C)C(=O)O)O3)O2)O1 (stereo in doubt), the Potency was “inactive”.
For N[C@H](CO)C(=O)O, the Potency was “inactive”.
For CC(C)Cc1ccc([C@H](C)C(=O)O)cc1, the Potency was “inactive”.
In the case of CCCCCCCCCCCCOS(=O)(=O)O, the Potency is reported as “inactive”.
With CCOC(=O)COc1ccc2c(=O)cc(-c3ccccc3)oc2c1 the Potency was “inactive”.
For COc1cc2c(c(OC)c1OC)-c1c(cc3c(c1OC)OCO3)C[C@@H](C)[C@](C)(O)C2, the Potency was “inactive”.
In the case of N=C(N)c1ccc(/C=C/c2ccc(C(=N)N)cc2O)cc1, the Potency is reported as “inactive”.
For CO[C@H](C(=O)[C@@H](O)[C@@H](C)O)C1Cc2cc3cc(O[C@H]4C[C@@H](O[C@H]5C[C@@H](O)[C@H](O)[C@@H](C)O5)[C@@H](O)[C@@H](C)O4)c(C)c(O)c3c(O)c2C(=O)[C@H]1O[C@H]1C[C@@H](O[C@H]2C[C@@H](O[C@H]3C[C@](C)(O)[C@H](O)[C@@H](C)O3)[C@H](O)[C@@H](C)O2)[C@H](O)[C@@H](C)O1 (stereo not given in full), the Potency was “inactive”.
